Source: PubChem (The Scripps Research Institute Molecular Screening Center)
M1 ag – agonists of human M1 muscarinic receptor | P11229 | CHO-K1 hM1, Fluo-8 calcium fluorescence, agonist mode; 0% DMSO, 100% acetylcholine EC100 | activation, % at 3 µM | hit rate 0.33% among 360,000;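 active = activation above the run's mean compound activation plus 3 SD, cut at about 16% in these data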;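 also: peak over basal fluorescence ratio within a 140 s kinetic read after compound addition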
CHRM4 agonist – CHRM4 agonism in calcium assay | P08173 | CHO-K1 hM4/Gqi5, Fluo-8 calcium fluorescence; vehicle 0%, full acetylcholine response 100% | activation, % at 3 µM | hit rate 0.14% among 360,000 | AID 624127;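 active = activation above the run mean over all test wells plus 3 SD, cut at about 32% in these data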;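 also: peak over basal fluorescence ratio per well then scaled between controls; 0% = DMSO wells and 100% = acetylcholine at EC100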
Target sequence (P08173 whole entry, looked up): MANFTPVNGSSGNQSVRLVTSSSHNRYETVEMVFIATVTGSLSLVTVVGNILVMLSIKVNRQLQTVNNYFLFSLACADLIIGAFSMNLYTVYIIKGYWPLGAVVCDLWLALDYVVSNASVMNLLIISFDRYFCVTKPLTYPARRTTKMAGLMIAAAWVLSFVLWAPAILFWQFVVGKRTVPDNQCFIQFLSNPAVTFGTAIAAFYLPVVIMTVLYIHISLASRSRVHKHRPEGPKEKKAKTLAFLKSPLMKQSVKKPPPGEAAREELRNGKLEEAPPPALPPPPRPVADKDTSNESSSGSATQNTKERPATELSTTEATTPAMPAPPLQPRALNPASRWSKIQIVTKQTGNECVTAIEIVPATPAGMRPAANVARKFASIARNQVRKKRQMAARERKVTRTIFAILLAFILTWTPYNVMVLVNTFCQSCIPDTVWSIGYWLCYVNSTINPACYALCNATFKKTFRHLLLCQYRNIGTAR
M1 PAM – human CHRM1 positive allosteric modulation | P11229 | CHO-K1 hM1, Fluo-8 calcium fluorescence, ACh EC20; 0% = ACh EC20, 100% = maximal ACh | activation, % at 3 µM | hit rate 0.088% among 360,000 | AID 588819; in the data active = activation above about 19%, passing the limit was not always enough
CHRM1 antagonist – blocks human M1 muscarinic receptor. AID 588852. hit rate 1.3% among 360,000. P11229. inhibition, % at 3 µM. CHO-K1 hM1, Fluo-8 calcium fluorescence, ACh EC80 antagonist;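 active = percent inhibition above its own plate's cutoff, namely the mean of that plate's compound wells plus 3 SD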;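 also: peak over basal fluorescence ratio during 140 s after agonist addition; 0% = ACh EC80 plus DMSO and 100% = DMSO alone without agonist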
CHRM4 antagonist – CHRM4 antagonism in calcium assay. P08173. CHO-hM4 cells, ACh EC80, Fluo-8 calcium fluorescence. inhibition, % at 3 µM. hit rate 0.73% among 360,000. AID 624125;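 active = inhibition above its plate's cutoff, the mean inhibition of sample wells plus 3 SD, cut at about 27% in these data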;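 also: 0% = acetylcholine EC80 with DMSO and 100% = DMSO without agonist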
M4 PAM – CHRM4 positive allosteric modulation; hit rate 0.4% among 360,000; P08173; activation, % at 3 µM; AID 624126; CHO-K1 hM4/Gqi5, Fluo-8 calcium fluorescence, ACh EC20; 0% = ACh EC20, 100% = maximal ACh;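 active = activation above its plate's cutoff, the mean activation of sample wells plus 3 SD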
Numbers without * were called inactive. Shown are actives, neighbours in structure and some others; about 2.2% of the full set was active somewhere.

For COc1ccc(C2NC(Cc3ccccc3)(C(=O)O)C3C(=O)N(c4ccccc4OC)C(=O)C23)cc1 (configuration not stated) the results were M1 ag -3, CHRM4 agonist 1, M1 PAM 6, CHRM1 antagonist 5, CHRM4 antagonist -1 and M4 PAM -2.
CC1CCN(C(C(=O)NC2CCCCC2)c2cc3c(cc2[N+](=O)[O-])OCO3)CC1 (configuration not stated) was read as M1 ag -7, CHRM4 agonist 0, M1 PAM 7, CHRM1 antagonist -16, CHRM4 antagonist -1 and M4 PAM 0.
O=C(NCC1CCN(Cc2ccc(F)cc2)CC1)C1CCCN(c2ncnc3c2nc2n3CCCCC2)C1 (configuration not stated) was read as M1 ag -6, CHRM4 agonist 0, M1 PAM -22, CHRM1 antagonist 70*, CHRM4 antagonist 36* and M4 PAM -11.
`CC(C)(C)C(=O)Nc1ccc(Sc2ccc([N+](=O)[O-])cc2)cc1` gave M1 ag -6, CHRM4 agonist 13, M1 PAM -23, CHRM1 antagonist 35*, CHRM4 antagonist 21 and M4 PAM -15.
CC(/C=N/NC(=O)c1ccccc1C)=C\c1ccccc1 was read as M1 ag -3, CHRM4 agonist 0, M1 PAM 6, CHRM1 antagonist -8, CHRM4 antagonist -6 and M4 PAM -5.
`Cn1ccnc1C1CCCCN1Cc1nc(-c2ccc(Cl)cc2)no1` (configuration not stated) gave M1 ag -7, CHRM4 agonist 2, M1 PAM -19, CHRM1 antagonist 32*, CHRM4 antagonist 1 and M4 PAM -28.
CC(C)C[C@@H](NC(=O)C1CCC(CNC(=O)[C@@H]2CCCN2C(=O)OC(C)(C)C)CC1)C(=O)O (some centres not stated) was read as M1 ag 0, CHRM4 agonist 1, M1 PAM -8, CHRM1 antagonist 101*, CHRM4 antagonist 0 and M4 PAM 0.
Screening Cc1cc2nnc(SC(C)C)n2c2ccccc12 returned M1 ag -2, CHRM4 agonist 0, M1 PAM -10, CHRM1 antagonist 33*, CHRM4 antagonist 8 and M4 PAM -3.
For CCCCS(=O)(=O)/C=C\C=C/S(=O)(=O)CCCC the results were M1 ag -1, CHRM4 agonist 4, M1 PAM 1, CHRM1 antagonist 9, CHRM4 antagonist 37* and M4 PAM 4.
Screening COc1ccc2c(c1)cc1c(=O)n(CC(=O)NC(C)CCc3ccccc3)nc(C)n12 (configuration not stated) returned M1 ag 1, CHRM4 agonist 1, M1 PAM 20, CHRM1 antagonist -17, CHRM4 antagonist -14 and M4 PAM 15*.
CN(CC1CCCN(CCc2ccc(Cl)cc2)C1)C(=O)CC(F)(F)F (configuration not stated) was read as M1 ag -9, CHRM4 agonist 1, M1 PAM -3, CHRM1 antagonist -14, CHRM4 antagonist -2 and M4 PAM -4.
Clc1ccc(C2=C3CCCCn4c(-c5ccccc5)c[n+](c43)C2)cc1 was read as M1 ag -4, CHRM4 agonist 0, M1 PAM -3, CHRM1 antagonist -5, CHRM4 antagonist -1 and M4 PAM 3.
CC(Oc1ccccc1)C(=O)Nc1ccc(S(=O)(=O)N2CCCC2)cc1 (configuration not stated) was read as M1 ag -10, CHRM4 agonist 3, M1 PAM -4, CHRM1 antagonist -7, CHRM4 antagonist 1 and M4 PAM -1.
COC(=O)c1ccccc1NC(=O)c1ccc(F)cc1 was read as M1 ag -4, CHRM4 agonist -1, M1 PAM 10, CHRM1 antagonist -12, CHRM4 antagonist -1 and M4 PAM -9.
Screening Cc1cc2cc3c(cc2nc1SCc1ccccn1)OCCO3 returned M1 ag -4, CHRM4 agonist 0, M1 PAM 8, CHRM1 antagonist -8, CHRM4 antagonist -7 and M4 PAM 4.
Cc1ccccc1S(=O)(=O)NC(=O)C1(C)CCN1C(=O)C/C=C/c1ccccc1 (configuration not stated) was read as M1 ag -1, CHRM4 agonist 0, M1 PAM 3, CHRM1 antagonist -11, CHRM4 antagonist 85* and M4 PAM -13.
For COc1cccc(OC(C)c2ccnc3nc(/N=C/N(C)C)nn23)c1 (configuration not stated) the results were M1 ag -6, CHRM4 agonist 1, M1 PAM 10, CHRM1 antagonist -5, CHRM4 antagonist -8 and M4 PAM -2.
Screening CCN1CCN(CC(=O)Nc2sc3c(c2C#N)CCC(C)C3)CC1 (configuration not stated) returned M1 ag -5, CHRM4 agonist 7, M1 PAM 4, CHRM1 antagonist -2, CHRM4 antagonist 5 and M4 PAM 11.
For OC(CN1CCN(C(c2ccccc2)c2ccccc2)CC1)c1ccc(Br)cc1 (configuration not stated) the results were M1 ag -10, CHRM4 agonist -2, M1 PAM -22, CHRM1 antagonist 38*, CHRM4 antagonist 10 and M4 PAM -17.
`CC(=O)c1c(N2CCCC2)nc(=S)n(-c2ccccc2)c1C` gave M1 ag -12, CHRM4 agonist 1, M1 PAM -34, CHRM1 antagonist 75*, CHRM4 antagonist 47* and M4 PAM -17.
Screening CC(=O)c1ccccc1OCC(O)CN1CCN(C(c2ccccc2)c2ccccc2)CC1 (configuration not stated) returned M1 ag -6, CHRM4 agonist 1, M1 PAM -15, CHRM1 antagonist -14, CHRM4 antagonist 35* and M4 PAM -23.
Screening CCOC(=O)C1CCCN(CCC(=O)Nc2cc(C)cc(C)c2)C1 (configuration not stated) returned M1 ag 21*, CHRM4 agonist 0, M1 PAM -6, CHRM1 antagonist 5, CHRM4 antagonist -1 and M4 PAM -7.
`O=[N+]([O-])c1cc(C(F)(F)F)cc([N+](=O)[O-])c1NCCNC(=S)Nc1ccc(Cl)c(Cl)c1` gave M1 ag 4, CHRM4 agonist 15, M1 PAM -10, CHRM1 antagonist 30, CHRM4 antagonist 31* and M4 PAM -11.
Screening CCOC(=O)c1ccc(N/C=C2\CCCCC2=O)cc1 returned M1 ag -2, CHRM4 agonist 0, M1 PAM 14, CHRM1 antagonist -20, CHRM4 antagonist 1 and M4 PAM 5.
CC(=O)Nc1cccc(OCC(=O)NCCC2=CCCCC2)c1 was read as M1 ag -8, CHRM4 agonist 3, M1 PAM 8, CHRM1 antagonist -10, CHRM4 antagonist -6 and M4 PAM 3.
`Cc1cc(C)cc(NC(=O)Nc2ccc(-n3ccc(C(F)(F)F)n3)cc2)c1` gave M1 ag -1, CHRM4 agonist 9, M1 PAM -9, CHRM1 antagonist 18, CHRM4 antagonist 24 and M4 PAM -32.
